From PubChem BioAssay (Tox21) come the findings set out here.

Records with an inconclusive call do not appear. A structure can be active in one record and inactive in another. The source made the active and inactive calls. Unless noted, calls follow the shape of the dose curve; as a rule, active = well fitted curve in the direction sought with a large enough effect in the repeat runs; inconclusive = weak or mixed curves; inactive = no such curve, though single readings can be large; an effect the other way counts as inactive or inconclusive.

Assay [1] is described as follows: qHTS assay to test for compound auto fluorescence at 535 nm (green) in HEK293 cells (AID 720680).
Assay [2] is described as follows: qHTS assay to test for compound auto fluorescence at 460 nm (blue) in HEK293 cell free culture (AID 720681). The method, boiled down:
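Blue fluorescence (Ex 405/Em 460 nm, triamterene-equivalent) was read immediately after pin transfer of compound or DMSO into medium (DMEM, 10% FBS) without cells.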

The nature of assay [3]: qHTS assay to test for compound auto fluorescence at 535 nm (green) in HEK293 cell free culture (AID 720682). The method, boiled down: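 Steps: dispense DMEM/10% FBS into empty wells; pin in compound or DMSO; measure fluorescence at 485/535 nm. Values are fluorescein equivalents.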
In general terms: In qHTS, concentration-response curves come from the screen itself.

A short description of assay [4]: qHTS assay to test for compound auto fluorescence at 590 nm (red) in HEK293 cell free culture (AID 720683). The method, boiled down:
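Red-channel autofluorescence of compounds in culture medium (DMEM, 10% FBS), no cells, measured at 540/590 nm. Rose Bengal sodium is the reference fluorophore for equivalence.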

The nature of assay [5]: qHTS assay to test for compound auto fluorescence at 590 nm (red) in HepG2 cell free culture (AID 720684). The method, boiled down: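 Cell-free; medium MEM + 10% FBS; compound or DMSO added by pintool; read Ex 540/Em 590 nm; Rose Bengal sodium as red reference fluorophore.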
The nature of assay [6]: qHTS assay to test for compound auto fluorescence at 460 nm (blue) in HepG2 cell free culture (AID 720685). The method, boiled down:
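Cell-free plates of MEM plus 10% FBS received 23 nL compound or DMSO vehicle; blue-channel (405/460 nm) intensity scored against triamterene as reference fluorophore.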

Assay [7] is described as follows: qHTS assay to test for compound auto fluorescence at 535 nm (green) in HepG2 cell free culture (AID 720686).
The nature of assay [8]: qHTS assay to test for compound auto fluorescence at 460 nm (blue) in HepG2 cells (AID 720687). In short, it runs like this: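 Blue-channel autofluorescence (Ex/Em 405/460 nm, triamterene-equivalent) was measured after 1 hr compound exposure at 37 C, 5% CO2. Cells were HepG2, plated overnight at 37 C in MEM plus 10% FBS.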
The target of assay [9] is Glucocorticoid receptor (Homo sapiens) (UniProt P04150). The assay can be described thus: qHTS assay to identify small molecule agonists of the glucocorticoid receptor (GR) signaling pathway (AID 720691; active = well fitted activation curve with a large enough effect in the signal ratio in the repeat runs, not every such curve was filed as active; the % refers to the signal ratio). The method, boiled down:
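A HeLa cervical cancer line expressing GR and a glucocorticoid response element-driven beta-lactamase gene is treated with compounds for 18 h; LiveBLAzer B/G FRET substrate is then applied and fluorescence read.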

Assay [10] shares this target. The assay is described as follows: qHTS assay to identify small molecule antagonists of the glucocorticoid receptor (GR) signaling pathway (AID 720692; active = well fitted inhibition curve with a large enough effect in the signal ratio in the repeat runs, not every such curve was filed as active; the % refers to the signal ratio). The method, boiled down:
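GRE-bla HeLa line, dex-stimulated (5 nM final). Compound exposure 18 h, 37 C. Beta-lactamase FRET read after 2 h RT substrate.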

Assay [11] is described as follows: qHTS assay to identify small molecule antagonists of the glucocorticoid receptor (GR) signaling pathway - cell viability counter screen (AID 720693). Also: nearly all actives have a fitted effect of over 55% in size.
Assay [12] in a line: qHTS assay for identifying genotoxic compounds that show differential cytotoxicity against isogenic chicken DT40 cell lines with known DNA damage response pathways - wild type cell line (AID 743012). Also: nearly all actives have a fitted effect of over 60% in size. Also: potency is read from the fitted curve at half-maximal effect. The method, boiled down:
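300 wt DT40 cells/well; cpd (DMSO) pintool-transferred after ~0.5 h at 37 C/5% CO2; 40 h incubation; CellTiter-Glo added, 30 min RT; luminescence read.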

A short description of assay [13]: qHTS assay for identifying genotoxic compounds that show differential cytotoxicity against isogenic chicken DT40 cell lines with known DNA damage response pathways - Rev3 mutant cell line (AID 743014). Also: nearly all actives have a fitted effect of over 55% in size. Also: potency is read from the fitted curve at half-maximal effect.
The nature of assay [14]: qHTS assay for identifying genotoxic compounds that show differential cytotoxicity against isogenic chicken DT40 cell lines with known DNA damage response pathways - Rad54/Ku70 mutant cell line (AID 743015). Also: nearly all actives have a fitted effect of over 60% in size. Also: potency is read from the fitted curve at half-maximal effect.
Assay [15] in a line: qHTS assay to identify small molecule antagonists of the androgen receptor (AR) signaling pathway - cell viability counter screen (AID 743033; also: nearly all actives have a fitted effect of over 45% in size).
Assay [16] is described as follows: qHTS assay to identify small molecule antagonists of the androgen receptor (AR) signaling pathway using the MDA cell line - cell viability counter screen (AID 743041; also: nearly all actives have a fitted effect of over 45% in size). In short, it runs like this: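 Viability read by CellTiter-Fluor fluorescence in the same wells as the antagonist screen, added after 15.5 h of a 16 h, 37C exposure. Human breast carcinoma MDA-kb2 AR-luc cells, compounds co-dosed with agonist R1881.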

Assay [17] deals with Androgen receptor (Homo sapiens) (UniProt P10275). The assay is described as follows: qHTS assay to identify small molecule antagonists of the androgen receptor (AR) signaling pathway (AID 743035; active = well fitted inhibition curve with a large enough effect in the signal ratio in the repeat runs, not every such curve was filed as active; the % refers to the signal ratio). In short, it runs like this:
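In this cell-based reporter screen, compounds were tested in concentration series against R1881-activated HEK293 cells expressing beta-lactamase under UAS control; after 16 h at 37C, FRET substrate was added and fluorescence read 2 h later.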

For assay [18] the target is unchanged. The assay can be described thus: qHTS assay to identify small molecule agonists of the androgen receptor (AR) signaling pathway (AID 743036; active = well fitted activation curve with a large enough effect in the signal ratio in the repeat runs, with a control signal flat, not every such curve was filed as active; the % refers to the signal ratio). In short, it runs like this:
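Reporter line: GeneBLAzer AR-UAS-bla-GripTite (HEK293). Steps: plate cells, 4 h rest, add compounds, 16 h at 37C, add LiveBLAzer B/G substrate, 2 h at RT, read fluorescence.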

For assay [19] the target is unchanged. The assay is described as follows: qHTS assay to identify small molecule agonists of the androgen receptor (AR) signaling pathway using the MDA cell line (AID 743040; also: nearly all actives have a fitted effect of over 20% in size). In short, it runs like this: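 Luciferase agonist assay: 16 h compound exposure at 37C without CO2 in MDA-kb2 AR-luc cells, whose MMTV promoter responds to both AR and GR. Luminescence measured after 30 min room-temperature incubation with ONE-Glo.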

For assay [20] the target is unchanged. The assay can be described thus: qHTS assay to identify small molecule antagonists of the androgen receptor (AR) signaling pathway using the MDA cell line (AID 743042; also: nearly all actives have a fitted effect of over 55% in size). In short, it runs like this: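 Antagonist mode: compounds plus R1881 agonist added to MDA-kb2 AR-luc cells, incubated 16 h at 37C. Luciferase reporter luminescence quantified, with multiplexed CellTiter-Fluor readout for cell viability.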
% is scaled to controls: 0 for no effect and ±100 for the full control effect.

Glucocorticoid receptor (Homo sapiens), sequence (P04150 whole entry, looked up): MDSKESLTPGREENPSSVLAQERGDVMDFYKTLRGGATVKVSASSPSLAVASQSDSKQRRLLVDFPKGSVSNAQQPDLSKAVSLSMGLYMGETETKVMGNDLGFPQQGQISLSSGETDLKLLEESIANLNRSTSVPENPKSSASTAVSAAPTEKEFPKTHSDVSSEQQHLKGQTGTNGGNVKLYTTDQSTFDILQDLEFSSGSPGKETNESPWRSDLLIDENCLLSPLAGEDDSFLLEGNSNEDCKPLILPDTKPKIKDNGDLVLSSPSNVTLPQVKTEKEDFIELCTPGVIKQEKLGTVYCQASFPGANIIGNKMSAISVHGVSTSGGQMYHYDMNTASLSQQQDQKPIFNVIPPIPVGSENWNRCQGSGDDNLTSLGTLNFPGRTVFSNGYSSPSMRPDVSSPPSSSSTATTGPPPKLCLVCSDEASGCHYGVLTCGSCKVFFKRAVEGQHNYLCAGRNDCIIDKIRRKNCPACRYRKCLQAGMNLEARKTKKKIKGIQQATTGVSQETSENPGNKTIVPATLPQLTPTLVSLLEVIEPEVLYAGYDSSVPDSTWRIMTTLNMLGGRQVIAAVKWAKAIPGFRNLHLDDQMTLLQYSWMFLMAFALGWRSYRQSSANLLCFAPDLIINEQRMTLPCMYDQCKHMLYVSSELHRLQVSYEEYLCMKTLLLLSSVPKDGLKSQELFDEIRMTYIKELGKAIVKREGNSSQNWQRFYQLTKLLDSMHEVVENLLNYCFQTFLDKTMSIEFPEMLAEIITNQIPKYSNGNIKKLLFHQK
Androgen receptor (Homo sapiens), sequence (P10275 whole entry, looked up): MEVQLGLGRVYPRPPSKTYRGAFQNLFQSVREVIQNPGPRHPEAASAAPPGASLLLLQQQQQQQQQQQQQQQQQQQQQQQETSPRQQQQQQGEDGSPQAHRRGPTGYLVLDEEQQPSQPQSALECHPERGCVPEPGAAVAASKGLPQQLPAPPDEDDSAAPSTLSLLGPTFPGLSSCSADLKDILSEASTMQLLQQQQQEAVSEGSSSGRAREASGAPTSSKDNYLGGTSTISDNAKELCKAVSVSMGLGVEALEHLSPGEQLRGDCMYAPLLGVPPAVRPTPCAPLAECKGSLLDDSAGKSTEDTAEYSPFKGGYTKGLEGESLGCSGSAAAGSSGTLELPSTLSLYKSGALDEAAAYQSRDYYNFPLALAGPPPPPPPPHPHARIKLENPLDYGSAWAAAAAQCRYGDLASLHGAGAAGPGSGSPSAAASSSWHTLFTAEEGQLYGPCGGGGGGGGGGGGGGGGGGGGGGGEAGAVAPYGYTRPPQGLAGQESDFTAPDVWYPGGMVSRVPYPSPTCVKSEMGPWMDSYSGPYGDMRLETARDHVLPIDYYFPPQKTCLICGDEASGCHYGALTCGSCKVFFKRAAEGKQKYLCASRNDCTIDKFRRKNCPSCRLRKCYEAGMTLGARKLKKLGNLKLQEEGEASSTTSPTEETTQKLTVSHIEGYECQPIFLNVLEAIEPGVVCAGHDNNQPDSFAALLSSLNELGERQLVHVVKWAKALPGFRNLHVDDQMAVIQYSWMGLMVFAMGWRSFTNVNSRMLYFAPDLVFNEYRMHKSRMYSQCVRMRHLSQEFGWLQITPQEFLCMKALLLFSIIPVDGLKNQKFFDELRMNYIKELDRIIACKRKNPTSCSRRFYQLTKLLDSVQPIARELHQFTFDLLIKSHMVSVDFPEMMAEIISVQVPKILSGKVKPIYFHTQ

In the case of `CC12CCC(CC1=O)C2(C)C` (centres undefined), the call in [1], in assay [3], in [4], in assay [5], in assay [7] and in assay [11] was inactive. Besides, the call in assay [15] was inactive. Besides, the Potency result in [2], in assay [6], in assay [8], in [9], in [10] and in [12] was “inactive” throughout. The Potency result in [13], in assay [14] and in assay [16] was “inactive” throughout.

As for `O=C(O)/C=C/c1ccc(/C=C/C(=O)O)cc1`, the call in assay [1], in assay [3], in [4], in [5], in assay [7] and in assay [11] was inactive. For the same compound, the compound was classed as inactive in [15], in assay [18] and in [20]. For the same compound, the Potency result in assay [2], in assay [6], in [8], in assay [9], in assay [10] and in assay [12] was “inactive” throughout. Also, the Potency entry in assay [13], in assay [17], in [19] and in assay [16] was “inactive” each time.

`NC(N)=NS(=O)(=O)c1ccc(N)cc1`: in assay [1], the fluorescence, % of fluorescein was 0.0406% [at 18.6 µM] (inactive). For the same compound, the fluorescence, % of fluorescent control in [2] was -0.0354% [at 18.6 µM] (inactive); in assay [4], -0.0082% [at 18.6 µM] (inactive); in [6] it was -0.0031% [at 18.6 µM] (inactive); in [8], -0.0417% [at 18.6 µM] (inactive). Besides, in assay [3], the activity change is 0.0753% [at 18.6 µM] (inactive). In assay [5], the fluorescence, % of Rose Bengal was 0.343% [at 18.6 µM] (inactive). In addition, the fluorescence, % of fluorescein control in assay [7] is -0.0207% [at 18.6 µM] (inactive). For the same compound, the Potency entry in assay [9], in [10], in assay [12], in [13], in [14] and in assay [17] was “inactive” in each case. Also, the Potency entry in [19] and in assay [16] was “inactive” in each case. The call in [11], in assay [15], in [18] and in assay [20] was inactive.

With `CCOC(=O)[C@H](CCc1ccccc1)N[C@@H](C)C(=O)N1CCC[C@H]1C(=O)O`, the outcome in assay [1], in [3], in assay [4], in assay [5], in assay [7] and in [11] was inactive. Also, in [15], the compound was classed as inactive. Moreover, the Potency entry in assay [2], in [6], in assay [8], in [9], in assay [10] and in assay [12] was “inactive” each time. The Potency result in assay [13], in assay [14] and in assay [16] was “inactive” in each case.

With `c1cc(CN2CCCCC2)cc(OCCCNc2nc3ccccc3s2)c1`, the call in [1], in assay [3], in assay [4], in [5], in assay [7] and in assay [11] was inactive. In [15], the compound was classed as inactive. Also, the Potency entry in assay [2], in assay [6], in assay [8], in assay [9], in assay [10] and in assay [16] was “inactive” each time. Also, the Potency was 13.3 µM (active) in assay [12], 29.8 µM (active) in [13] and 23.7 µM (active) in assay [14].

For `[O-][N+](=Nc1ccccc1)c1ccccc1`, the call in assay [1], in assay [3], in assay [4], in assay [5], in [7] and in [11] was inactive. In assay [15], the call was inactive. Moreover, the Potency result in assay [2], in assay [6], in assay [8], in assay [9], in [10] and in [12] was “inactive” throughout. Besides, the Potency result in [13] and in assay [16] was “inactive” in each case. Also, the Potency in assay [14] was 26.6 µM (active) and inactive.

As to `CC(=O)NC(Cc1ccccc1)C(=O)O` (centres undefined), the compound was classed as inactive in assay [1], in assay [3], in [4], in assay [5], in [7] and in [11]. The compound was classed as inactive in [15]. The Potency entry in assay [2], in assay [6], in assay [8], in assay [9], in assay [10] and in assay [12] was “inactive” in each case. Moreover, the Potency entry in [13], in assay [14] and in assay [16] was “inactive” throughout.
